Measured values taken from PubChem BioAssay AID686964 (The Scripps Research Institute Molecular Screening Center, 2013).
The whole screen tested about 370,000 compounds, of which about 1,100 (0.3%) were called active. Shown is part of a subset that was picked to be rich in actives. A number with no mark means an inactive call. No stated cut-off is given here; in the data, active means inhibition above about 13%; inactive means the rest.

What follows are compounds tested against Methyl-CpG-binding domain protein 2 (Homo sapiens) (UniProt Q9UBB5) (assay: MBD2-DBD methyl-oligonucleotide interaction blockers – biochemical, TR-FRET, DNA-binding domain, human, primary screen (AID 686964)). Conditions: MBD2 binding to methylated oligonucleotide, at 4.4 µM, active compounds read high.
Sequence of Methyl-CpG-binding domain protein 2 (Homo sapiens) (Q9UBB5 whole entry, looked up, the tested form may be a part): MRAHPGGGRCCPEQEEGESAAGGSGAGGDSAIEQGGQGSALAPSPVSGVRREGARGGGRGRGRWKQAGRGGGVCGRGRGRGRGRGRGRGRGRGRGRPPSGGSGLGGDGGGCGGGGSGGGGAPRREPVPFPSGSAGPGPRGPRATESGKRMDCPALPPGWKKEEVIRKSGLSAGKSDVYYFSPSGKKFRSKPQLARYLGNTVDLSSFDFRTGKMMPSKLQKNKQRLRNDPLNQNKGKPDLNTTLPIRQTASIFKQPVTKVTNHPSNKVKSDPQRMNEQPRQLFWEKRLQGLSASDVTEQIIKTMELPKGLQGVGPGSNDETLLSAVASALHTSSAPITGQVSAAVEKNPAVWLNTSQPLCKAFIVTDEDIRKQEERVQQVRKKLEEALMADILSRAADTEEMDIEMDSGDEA

Structure (SMILES) | inhibition
COc1ccc(Cl)cc1NC(=O)CCS(=O)(=O)c1ccc(Br)cc1 | 26.3% (active)
CCOC(=O)c1c(C)[nH]c(C(=O)NCCN2CCOCC2)c1C | 4.74%
CCOc1ccc(-n2c(SCC(=O)Nc3ccc(OC)cc3)nc3sc4c(c3c2=O)CCN(C)C4)cc1 | 23.5% (active)
CCc1noc(C)c1C(=O)N1CCN(S(=O)(=O)c2cccc(C(F)(F)F)c2)CC1 | -5.25%
Cc1cccc(N2CCN(Cc3c(C)n(C)n(-c4ccccc4)c3=O)CC2)c1C | 1.05%
COc1ccc(Cn2cc(COC(=O)N(C)Cc3ccccc3)nn2)cc1 | 1.89%
CC1CCCCC12NC(=O)N(CC(=O)Nc1ccc(S(=O)(=O)Nc3ncccn3)cc1)C2=O (centres undefined) | 5.36%
O=S(=O)(c1ccc(Br)cc1)n1ccc2ccccc21 | -0.04%
CC(C)C(C#CC1CC1)N(Cc1ccc2c(c1)OCO2)C(N)=NC(=O)/C=C/c1cccc(C(F)(F)F)c1 (centres undefined) | -0.7%
Cc1ccccc1C(=O)N[C@H](C(=O)N1CCC[C@H]1C(=O)NCc1ccccc1)C(C)C | -4.41%
COC(=O)[C@]12C[C@H](CC(=O)NCCC(C)C)C(=O)N(CCc3ccc(OC)c(OC)c3)C1=C[C@H](C(C)(C)C)O[C@@H]2C | 19.2% (active)
CCn1c(SCC(=O)Nc2ccc(Br)cc2)nc2sc3c(c2c1=O)CCN(C)C3 | 0.05%
CC(OC(=O)CCC(=O)c1ccccc1)C(=O)Nc1ccc(F)cc1 (centres undefined) | -0.7%
COCCNC(=S)N(C)[C@H]1C[C@H]2c3[nH]c4ccccc4c3CCN2C[C@H]1[C@H](C)O | -2.52%
O=C1CC(c2ccc3c(c2)OCO3)N=C2N(CC3CC3)C/C(=C/c3ccccc3)N12 (centres undefined) | -1.23%
O=C(O)CCn1c(O)c(C=C2N=c3ccccc3=N2)sc1=S | -4.63%
CC(=O)c1ccccc1NC(=O)COC(=O)C1COc2ccccc2O1 (centres undefined) | 28.3% (active)
Cc1ccc(Cc2cnc(N)s2)o1 | 19.8% (active)
CCC(=O)OCCCN1C(=O)CCC12CCC(c1ccccc1)CC2 (centres undefined) | 3.38%
COc1nc(Oc2ccc(=O)n(C)n2)nc(N(C)C)n1 | -3.73%
COc1cccc(CNC(=O)CNS(=O)(=O)c2ccc3nc(C)sc3c2)c1OC | 3.15%
COC(=O)c1cccc(C(=O)N2CCCC(Nc3ccc4c(c3)OCCO4)C2)c1 (centres undefined) | 4.97%
CCOc1ncccc1C(=O)Nc1ccc(S(=O)(=O)Nc2nc(C)cc(C)n2)cc1 | -2.5%
CCOc1ccccc1CN1CCN(C2CCC2)CC1CCO (centres undefined) | -1.77%
